Compound activity deposited in PubChem by National Center for Advancing Translational Sciences (NCATS).
ELG1 repair inh = qHTS screen for small molecules that inhibit ELG1-dependent DNA repair in human embryonic kidney (HEK293T) cells expressing luciferase-tagged ELG1; AID 504467, 2011; 2.3% of 330,000 active; HEK293T ELG1-luciferase reporter, luminescence, 16 h; DNA damage induced by 5-fluorouridine; Potency, µM (doses to about 46.1 µM), inactives show top-dose activity change, negative = inhibition, most hits filed as inhibitors; further: potency means the concentration at half of the fitted maximal effect; nearly all actives have a fitted effect of over 55% in size
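Overnight (16 hr) co-exposure of 2,000 cells/well to 5-fluorouridine and compound at 37 °C preceded detection. Luciferase was quantified via ONE-Glo luminescence; loss of signal denotes inhibition.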
TDP1 cell noCPT = qHTS for Inhibitors of human tyrosyl-DNA phosphodiesterase 1 (TDP1): qHTS in cells in absence of CPT | Potency, µM (doses to about 46.2 µM), for the others: top-dose activity change, negative = growth inhibition, most hits filed as inhibitors | DT40 Tdp1-/- hTDP1 cells, no CPT, ATP luminescence, 48 h | 15% of 420,000 active; further: potency means the concentration at half of the fitted maximal effect; nearly all actives have a fitted effect of over 55% in size
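DT40 Tdp1-/-;hTDP1 cells, no CPT (DMSO vehicle only), 400 cells/well; compounds pin-transferred; ≥48 hr, 37 °C; CellTiter-Glo 30 min RT dark, luminescence read.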
Gal4-VP16 FLuc = VP16 counterscreen qHTS for inhibitors of ROR gamma transcriptional activity; Drosophila S2 Gal4-VP16 UAS-luciferase, luminescence, 20 h; Potency, µM (series often up to 53.6 µM), without a hit: at the highest dose activity, negative = inhibition, usual class: inhibitors; 3.5% of 310,000 active; AID 2546, 2010;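 further: Gal4-VP16 expression switched on by copper sulfate through the metallothionein promoter; potency means the concentration at half of the fitted maximal effect; nearly all actives have a fitted effect of over 50% in size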
RORg inh = qHTS for inhibitors of ROR gamma transcriptional activity; Drosophila S2 Gal4-RORgamma UAS-luciferase reporter, 20 h; Nuclear receptor ROR-gamma (Mus musculus), P51450; Potency, µM (series often up to 53.6 µM), without a hit: at the highest dose activity change, negative = inhibition, usual class: inhibitors; 5.4% of 310,000 active; further: potency means the concentration at half of the fitted maximal effect; nearly all actives have a fitted effect of over 60% in size
Target sequence (P51450 whole entry, looked up, the tested form may be a part): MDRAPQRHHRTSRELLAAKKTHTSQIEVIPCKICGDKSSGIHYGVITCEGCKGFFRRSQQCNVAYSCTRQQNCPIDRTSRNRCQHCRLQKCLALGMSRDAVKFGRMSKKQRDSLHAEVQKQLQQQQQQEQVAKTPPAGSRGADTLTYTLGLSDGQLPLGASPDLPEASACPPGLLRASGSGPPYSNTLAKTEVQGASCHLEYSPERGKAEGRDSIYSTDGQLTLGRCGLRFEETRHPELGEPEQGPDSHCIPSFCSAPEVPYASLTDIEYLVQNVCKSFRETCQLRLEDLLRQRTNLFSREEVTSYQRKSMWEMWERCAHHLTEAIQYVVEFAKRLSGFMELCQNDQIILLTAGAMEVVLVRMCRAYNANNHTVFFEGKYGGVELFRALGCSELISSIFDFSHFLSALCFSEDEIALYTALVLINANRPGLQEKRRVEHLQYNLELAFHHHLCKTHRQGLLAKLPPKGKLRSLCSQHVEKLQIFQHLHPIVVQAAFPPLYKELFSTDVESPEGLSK
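In this cell-based reporter format, copper sulfate (700 uM final) drives Gal4–ROR gamma fusion expression from a metallothionein promoter in Drosophila Schneider cells; compounds preincubated 1 hr, reporter read after 20 hr at ambient temperature.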
TDP1 cell CPT = qHTS for Inhibitors of human tyrosyl-DNA phosphodiesterase 1 (TDP1): qHTS in cells in presence of CPT. Potency, µM (titrated, usually from 46.2 µM), for the others: at the highest dose activity change, negative = growth inhibition, actives largely listed as inhibitors. chicken DT40 Tdp1-/-;hTDP1 cells + 20 nM CPT, ATP luminescence, 48 h. 12% of 420,000 active. AID 686979, 2013; further: potency means the concentration at half of the fitted maximal effect; nearly all actives have a fitted effect of over 55% in size
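Chicken DT40 Tdp1-/- cells stably complemented with human TDP1 were seeded at 400 cells/well in medium containing 20 nM camptothecin, exposed to pin-transferred compounds, and grown at 37 °C for at least 48 hr. Viability was read as ATP luminescence.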
IL1B secr inh = qHTS for Inhibitors of Inflammasome Signaling: IL-1-beta AlphaLISA Primary Screen | activity change, % at 57.5 µM | THP-1 LPS/ATP IL-1B secretion, AlphaLISA, 16 h; stronger effect = lower value | 4.7% of 360,000 active; in the data active means activity change below about -50%; inconclusive means mostly about -30% to -49%
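THP-1 cells pretreated 1 hr with compounds (up to 57.5 uM final), then stimulated with LPS (250 ng/mL final) plus ATP (1.25 mM final); secreted IL-1B measured by AlphaLISA after 16 hr, decreased signal indicating inhibition.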
* = called active by the depositor; ? = inconclusive; . = no result given; [ ] = remark or other dose. An excerpt weighted towards active compounds, which were near 21% of everything screened. Unless noted, the call rests on the fitted dose curve; in most records, active means well fitted curve in the direction sought with a large enough effect; inconclusive means small, poorly fitted or top-dose-only effect, or another doubt; inactive means no such curve, though single readings can be large; an effect the other way counts as inactive or inconclusive. On the % scale 0 is the no-effect control and ±100 the full control effect.

SMILES	ELG1 repair inh	TDP1 cell noCPT	Gal4-VP16 FLuc	RORg inh	TDP1 cell CPT	IL1B secr inh
O=C1CC(N2CCN(C/C=C/c3ccccc3)CC2)C(=O)N1CCc1ccccc1 (stereo not drawn)	?	21µM*	-1%	33%	18µM*	-26
C[C@@]12C(=O)N(c3ccccc3)C(=O)N1[C@@H]1c3ccccc3OC[C@@H]1[C@H]2c1ccccc1	?	?	.	.	16µM*	-6
C[C@@H]1CN([C@H](C)CO)C(=O)CCCn2cc(nn2)CO[C@H]1CN(C)S(=O)(=O)c1ccccc1	.	17%	.	.	16%	16
COc1ccc(Oc2ncc3nc(-c4cccs4)c(=O)n(Cc4cccc(OC)c4)c3n2)cc1	.	-21%	-7%	1%	-1%	.
CCOC(=O)C1=C(CSc2nc3c(cc2C#N)CN(C)CC3)OC(N)=C(C#N)C1c1ccccc1 (stereo not drawn)	23%	29µM*	-2%	5%	?	2
COc1cccc(OCC(O)CN2CCC(Cc3ccccc3)CC2)c1 (stereo not drawn)	?	18µM*	3%	14%	?	?
CC(Oc1ccc(Cl)cc1Cl)c1nc(-c2ccc(NC(=O)c3ccncc3)cc2)no1 (stereo not drawn)	18µM*	8.2µM*	13µM*	?	15µM*	0
Cc1ccc(Cl)cc1N1CCN(C(=O)CCNS(=O)(=O)c2ccc3c(c2)CCN3C(=O)C2CC2)CC1	.	23µM*	.	.	8.2µM*	.
COc1ccccc1NC(=O)c1ccc(NC(=O)c2cc3c(s2)CCC3)cc1	?	16µM*	1%	26%	?	170
COc1ccc(/C=N/NC(=O)c2ccncc2)cc1COc1ccc(NC(C)=O)cc1	-15%	8.2µM*	22%	8%	5.8µM*	-9
COCCn1c(SCC(=O)N(C)C2CCS(=O)(=O)C2)nc2ccccc2c1=O (stereo not drawn)	7%	-2%	-9%[10 µM]	2%	3%	10
CC(C)[C@H](NC(=O)c1ccccc1F)C(=O)OCC(=O)NC(=O)NC1CCCCC1	-16%	-6%	.	.	?	-6
C/C(=N\NC(=O)C1(C)CC1(Br)Br)c1ccc(NC(=O)C2CCC2)cc1 (stereo not drawn)	6.5µM*	?	-20%	3%	18µM*	12
CCOC(=O)c1cnc2ccc(C(=O)OC)cc2c1Nc1ccc(N2CCOCC2)cc1	.	12µM*	.	.	10µM*	.
Cc1noc(C)c1S(=O)(=O)N1CCCC(C(=O)NCc2ccccc2Cl)C1 (stereo not drawn)	12%	1%	-2%	1%	-13%	11
Cc1nc2ccccc2nc1SCC(=O)N1CCC(C)CC1	-12%	?	?	?	?	2
CC(=O)N1c2ccc(S(=O)(=O)N3CCC(C(=O)Nc4ccccn4)CC3)cc2CC1C (stereo not drawn)	?	-13%	8%	11%	-21%	12
COc1ccc(NC(=O)Cn2c(=O)n(Cc3nc(-c4ccccc4)no3)c(=O)c3cc4c(cc32)OCO4)c(OC)c1	.	-5%	.	.	-20%	.
COCCCNC(=S)N1CCCN(c2nc3c(C)c(C)ccc3cc2C#N)CC1	2%	-10%	-8%	-12%	-13%	3
Cc1c(NC(=O)c2ccccc2NC(=O)COc2ccccc2)cccc1C(=O)O	9%	5%	13µM*	7.9µM*	3%	-3
COc1ccc(-c2ccc(CN3C(C(C)C)C(=O)N(Cc4cn(CCC5OCCO5)nn4)CCS3(=O)=O)cc2)cc1OC (stereo not drawn)	.	-9%	.	.	-36%	-3
CC1CCCC(C)N1C(=O)COc1ccc(C(=O)Nc2ccccc2N2CCOCC2)cc1 (stereo not drawn)	0%	?	-6%	-1%	?	15
